# A selection: hits, their analogues and other compounds. The true share with any hit is near 1.3%.
# a7 integrin act: activates integrin-mediated alleviation for muscular dystrophy | AID 624291 | alpha7betagal myoblasts, beta-gal FDG fluorescence, 48 h | 350,000 compounds, 0.064% hits | Potency, µM (titrated, usually from 38.3 µM), inactives show at the top dose activation, most hits filed as activators;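 further: potency means the concentration at half of the fitted maximal effect; 100% = response of the positive control SU9516; nearly all actives have a fitted effect of over 60% in size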
#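 alpha7betagal+/- myoblasts (passage 13, 250/well) treated 48 h at 37C with compounds at 1:260 dilution of DMSO stock. Lysed, then beta-galactosidase activity read as FDG fluorescence (ex 480/em 540) after 30 min, with pre-read for autofluorescence.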
# Apoferritin bind: candidate novel general anesthetic via apoferritin binding. P02791. apoferritin/1-aminoanthracene competitive binding, fluorescence. Potency, µM (doses to about 77.5 µM), inactives show at the top dose activity change, negative = displacement, most hits filed as inhibitors. 350,000 compounds, 0.074% hits; further: potency means the concentration at half of the fitted maximal effect; on the % scale 0 is the no-effect control and ±100 the full control effect; nearly all actives have a fitted effect of over 20% in size
# Target sequence (P02791 2-175 limits assumed): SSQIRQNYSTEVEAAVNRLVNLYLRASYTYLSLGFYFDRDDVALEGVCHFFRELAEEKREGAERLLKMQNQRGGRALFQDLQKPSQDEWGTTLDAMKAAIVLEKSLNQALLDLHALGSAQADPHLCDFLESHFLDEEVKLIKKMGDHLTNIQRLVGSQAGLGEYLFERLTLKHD
#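 10 uM apoferritin + 50% sat. 1-AMA, PBS; cpd 10 min RT; Ex380/Em535 endpoint; normalized to free probe vs complex; 4-param Hill fit; propofol titration as pos. ctrl.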
# BRCA1 expr up: activators of BRCA1 expression; MCF7-BRCA1-FFLuc reporter, luminescence, 48 h; response scale: scaled: vehicle 0%, 10 µM genistein 100%; Potency, µM (series often up to 46.1 µM), for the others: top-dose activation, actives largely listed as activators; 380,000 compounds, 1.1% hits; AID 624202; further: potency means the concentration at half of the fitted maximal effect; nearly all actives have a fitted effect of over 80% in size
#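 MCF7-BRCA1-FFLuc, 2000 cells/well; 2 h attach, 37 °C/5% CO2; compound 48 h; luciferase substrate 15 min; luminescence end-point. Norm. to genistein 10 microM max activation and DMSO; concentration-response curves fitted.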
# PKM2 act: activators of human pyruvate kinase M2. AID 1631. purified PKM2, Kinase-Glo ATP luminescence, activation; response scale: 0% is enzyme alone, no compound. P14618. 260,000 compounds, 0.34% hits. Potency, µM (titrated, usually from 57.5 µM), without a hit: at the top dose activation, usual class: activators; further: potency means the concentration at half of the fitted maximal effect; on the % scale 0 is the no-effect control and ±100 the full control effect; nearly all actives have a fitted effect of over 55% in size
# Target sequence (P14618 whole entry, looked up): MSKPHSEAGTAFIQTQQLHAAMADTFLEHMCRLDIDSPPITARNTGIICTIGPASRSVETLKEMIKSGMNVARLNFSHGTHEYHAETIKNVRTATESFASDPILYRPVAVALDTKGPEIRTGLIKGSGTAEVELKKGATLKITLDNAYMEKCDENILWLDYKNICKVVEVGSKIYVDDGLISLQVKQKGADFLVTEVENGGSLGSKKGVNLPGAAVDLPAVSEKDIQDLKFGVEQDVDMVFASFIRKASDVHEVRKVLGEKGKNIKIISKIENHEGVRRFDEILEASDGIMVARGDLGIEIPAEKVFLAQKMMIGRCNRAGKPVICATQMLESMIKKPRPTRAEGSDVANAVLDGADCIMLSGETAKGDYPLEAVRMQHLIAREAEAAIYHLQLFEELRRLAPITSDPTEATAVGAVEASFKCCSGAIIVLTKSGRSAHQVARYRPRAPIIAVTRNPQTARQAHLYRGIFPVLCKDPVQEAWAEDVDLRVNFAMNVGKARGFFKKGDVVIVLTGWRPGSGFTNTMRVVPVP
#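 Purified hPK-M2 (>95%) run at intermediate activity with 0.1 mM ADP and 0.5 mM PEP in 50 mM imidazole pH 7.2, KCl, MgCl2; 1 h room temperature. ATP formed read by Kinase-Glo luminescence; normalized to uninhibited and no-enzyme controls.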
# IL-2 act: activators of IL-2 | IL-2 activation reporter assay, cell-based qHTS; stimulated with anti-CD3/CD4/CD28 beads; in transgenic mouse T cells | activation, % (series mostly up to about 46 µM) | 360,000 compounds, 0.065% hits; in the data active means activation above about 50%; inconclusive means mostly about 30% to 49%; further: 0% is about no effect
#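 Readout: EGFP and DsRed signals by fluorescent plate cytometry. Unstimulated transgenic mouse T cells received compound 60 min before antibody-bead stimulation, then incubated 18 h at 37 degrees C.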
# * marks the source's active call; other numbers are inactive results; ? = inconclusive; . = no result shown; [ ] = dose if it differs, or a comment. Unless noted, the call rests on the fitted dose curve; in most records, active means well fitted curve in the direction sought with a large enough effect; inconclusive means small, poorly fitted or top-dose-only effect, or another doubt; inactive means no such curve, though single readings can be large; an effect the other way counts as inactive or inconclusive.
SMILES,a7 integrin act,Apoferritin bind,BRCA1 expr up,PKM2 act,IL-2 act
Cc1c(C2(c3cc(C(C)C)c(O)c(Br)c3C)OS(=O)(=O)c3ccccc32)cc(C(C)C)c(O)c1Br,.,.,5%,.,.
CCn1nccc1C(=O)Nc1ccc(Cl)cc1Cl,2%,0%,10µM*,-1%,-2
N#C/C(=C\c1cccc(Cl)c1)C(=O)c1ccccc1,-19%,-13%,1%,20µM*,-2
CC(=O)Nc1ccc(NC(=O)COc2ccc(Br)cc2C)cc1,-17%,0%,-11%,-17%,-5
O=C(NC1CC1)c1cccc(-c2cncc3nccn23)c1,.,.,5%,.,1
Cc1ccc(-c2cc(C(=O)N3CCN(c4ccc(F)cc4)CC3)c3ccccc3n2)o1,4%,-2%,-15%,?,5
CC(=O)N1CCN(c2ccc(NC(=O)c3ccc(Cl)cc3)cc2)CC1,9%,-4%,1%,0%,4
Cc1ccc(S(=O)(=O)Nc2cccc3ccc(C)nc23)cc1,.,-4%,.,.,.
c1ccc(OCCNc2ccn3nc(-c4ccco4)cc3n2)cc1,.,.,14µM*,.,0
Cc1ccc2nc(NC(=O)CN3CCOCC3)sc2c1,11%,-2%,3.5µM*,-9%,0
O=C(CC(Cl)(Cl)Cl)N1CCN(/[N+]([O-])=N/Oc2ccc([N+](=O)[O-])cc2[N+](=O)[O-])CC1,.,.,0%,.,.
Cc1nc(CC(=O)Nc2nc(-c3ccccc3)cs2)cs1,-7%,-18%,11µM*,-10%,0
O=S(=O)(Nc1nc2ccccc2nc1NCc1ccco1)c1ccccc1,-5%,-9%,-35%,6%,0
CCCCN1C(=O)CN(C2CCCCCC2)C(=O)C1c1ccc(OCCC)c(OC)c1 (stereo not given),.,-13%,.,.,.
Cc1cccc(N(C)S(=O)(=O)c2cc3c(cc2C)n(C)c(=O)c(=O)n3C)c1,25%,?,-1%,10µM*,3
COc1ccc(C#CC2C=CC(OC(C)=O)C(COC(C)=O)O2)cc1 (stereo not given),.,1%[15.3 µM],.,.,.
CCc1sc(C(=O)Nc2ccc3nc(C)sc3c2)cc1C,4%,.,3.2µM*,.,0
COc1ccc(COC(=O)N/N=C2/C[C@@H](O)[C@@H](O)[C@@H]3[C@@H]4C(=O)N(Cc5ccc6c(c5)OCO6)C(=O)[C@H]4CC[C@H]23)cc1,.,-12%[15.3 µM],.,.,.
NC(=O)C1CCN(c2nc(-c3cc4ccccc4o3)cs2)CC1,.,.,11µM*,.,-3
COc1ccccc1CN(C)CC(=O)c1c(C)[nH]c2ccccc12,.,.,-38%,.,.
CCCCN(C)C1=CC2=CC(=C(C#N)C#N)CCC2CC1 (stereo not given),-258%,-16%,-8%,0%,-5
O=C(NCCO)c1ccc2c3n(nc2c1)-c1ccc(Cl)cc1CO3,4%,8%,3.2µM*,-3%,0
C/C(=N\NC(=O)c1c(Cl)cnn1C)c1cccc(NC(=O)c2ccc(C)cc2)c1,-26%,-7%,6.3µM*,.,-5
O=C(COc1ccc(Cl)cc1Cl)Nc1cccc(-c2ccc(N3CCOCC3)nn2)c1,13%,.,1.4µM*,.,-1
C1=Nc2ccccc2CN1c1ccccc1,13%,-8%,7.1µM*,-1%,-1
SMILES,a7 integrin act,Apoferritin bind,BRCA1 expr up,PKM2 act,IL-2 act
COc1cccc(NC(=O)c2oc3ccccc3c2NC(C)=O)c1,37%[7.66 µM],-5%,3.5µM*,-2%,0
CCc1ccc(C(=O)NC(=S)Nc2ccc3c(c2)OCCO3)cc1,-13%,-19%,6.3µM*,-4%,0
C/C(=N\NC(=O)c1ccc(F)cc1)c1cccc(NC(=O)c2cccc(F)c2)c1,3%,-1%,52%,-6%,-1
O=C(Oc1ccc(-c2ccccc2)cc1)N1CCCCC1,14%,-22%,7.1µM*,1%,0
COc1cc(/C=C/c2cncc(/C=C/c3cc(OC)c(OC)c(OC)c3)c2)cc(OC)c1OC,.,.,14%,.,.
O=C(Nc1ccccc1)Nc1ccc(Nc2ccccc2)cc1,-8%,.,4µM*,.,0
O=C1CC(Cc2ccccc2)C(=O)N1Cc1ccco1 (stereo not given),-22%,?,-3%,28µM*,0
O=C(Nc1c(Cl)cc([N+](=O)[O-])cc1Cl)c1cc(Cl)cc(Cl)c1O,.,.,-16%,.,.
O=C1c2ccccc2C(=O)N1CCC1=CCCCC1,4%,22µM*,-49%,1%,-4
COc1ccc(C2=Nn3c(nnc3-c3cccc(OC)c3OC)SC2)cc1,.,-16%,.,.,.
COc1ccc(C(=O)Nc2cnc3ccccn3c2=O)cc1,8%,-8%,4.5µM*,4%,-1
N/C(=N/OC(=O)c1ccccc1F)c1nonc1N,15%,-7%,?,-69%,-1
CCC(=O)NC(c1ccc(C)cc1)c1cc([N+](=O)[O-])c2cccnc2c1O (stereo not given),19%,-1%,-96%,17%,147*
Cc1ccc(/C=C2/NC(=O)N(c3ccccc3)C2=O)o1,18%,-21%,7.9µM*,?,-3
Cc1ccc(NC(=O)Cn2c(=O)n(Cc3ccccc3)c(=O)c3sc4ccccc4c32)cc1,.,-9%,.,.,.
CC(NC(=O)c1cn(C)c2ccc(S(=O)(=O)N3CCCC3)cc2c1=O)c1ccccc1 (stereo not given),2.8µM*,-2%,5%,.,-5
O=C(NCc1ccccn1)Nc1ccccc1Cl,0%,-9%,66%,-4%,-1
c1ccc(-n2nnc(-c3cccnc3)n2)cc1,4%,-16%,7.9µM*,-10%,-1
COc1ccc(-c2cn(Cc3ccc(C(N)=O)cc3)c(-c3ccncc3)n2)cc1,2%,.,4.5µM*,.,0
Cc1ccc2cc(NC(=O)c3ccccc3C)ccc2n1,-20%,-3%,7.1µM*,.,1
CC[C@H](C)[C@H](NC(=O)[C@H](CCC(=O)O)NC(=O)[C@H](CO)NC(=O)[C@@H](NC(=O)[C@@H](N)CO)C(C)C)C(=O)N[C@@H](CCC(N)=O)C(=O)N[C@@H](CC(C)C)C(=O)N[C@@H](CCSC)C(=O)N[C@@H](Cc1cnc[nH]1)C(=O)N[C@@H](CC(N)=O)C(=O)N[C@@H](CC(C)C)C(=O)NCC(=O)N[C@@H](CCCCN)C(=O)N[C@@H](Cc1cnc[nH]1)C(=O)N[C@@H](CC(C)C)C(=O)N[C@@H](CC(N)=O)C(=O)N[C@@H](CO)C(=O)N[C@@H](CCSC)C(=O)N[C@@H](CCC(=O)O)C(=O)N[C@@H](CCCNC(=N)N)C(=O)N[C@H](C(=O)N[C@@H](CCC(=O)O)C(=O)N[C@@H](Cc1c[nH]c2ccccc12)C(=O)N[C@@H](CC(C)C)C(=O)N[C@@H](CCCNC(=N)N)C(=O)N[C@@H](CCCCN)C(=O)N[C@@H](CCCCN)C(=O)N[C@@H](CC(C)C)C(=O)N[C@@H](CCC(N)=O)C(=O)N[C@@H](CC(=O)O)C(=O)N[C@H](C(=O)N[C@@H](Cc1cnc[nH]1)C(=O)N[C@@H](CC(N)=O)C(=O)N[C@@H](Cc1ccccc1)C(=O)N[C@H](C(=O)N[C@@H](C)C(=O)N[C@@H](CC(C)C)C(=O)NCC(=O)O)C(C)C)C(C)C)C(C)C,.,-6%,.,.,.
CCOc1ccccc1CNC(=O)Cc1ccc(NC(=O)N2CCCCc3ccccc32)cc1,.,37%,8%,.,.
O=C(CCSCc1ccccc1F)N1CCN(c2ccccn2)CC1,-6%,-4%,10µM*,2%,-3
Cc1ccc(S(=O)(=O)/N=c2\sccn2C)cc1,3%,-9%,-1%,18µM*,-4
Cc1ccnn1CC(=O)N/N=C/c1cn[nH]c1-c1ccc(F)cc1,-40%,0%,-16%,1%,0
SMILES,a7 integrin act,Apoferritin bind,BRCA1 expr up,PKM2 act,IL-2 act
Cc1ccc(OCc2cc(C(=O)N(CCO)Cc3cccs3)no2)cc1C,8%,?,11µM*,1%,-1
Cc1nc2ccc(NC(=O)N3CCSCC3)cc2s1,13%,-9%,66%,1%,0
COC(=O)c1sccc1NC(=S)N1CCCCC1,?,40µM*,-20%,-8%,1
Cc1cc(NC(=O)NC(=O)c2cccc(OC(F)(F)C(F)F)c2)n[nH]1,6%,-3%,71%,1%,-2
O=C(Nc1nnc(CCc2ccccc2)s1)c1ccco1,1%,0%,67%,-5%,1
O=C(Cc1cccs1)N1CCN(S(=O)(=O)c2ccc(Br)cc2)CC1,0%,-18%,-3%,3.2µM*,1
CN(N=Nc1cccc([N+](=O)[O-])c1)c1ccccc1,19%,-10%,83%,.,0
O=C(Nc1ccc2ccccc2n1)c1ccccc1Cl,12%,8%,85%,.,0
